# Reference: PubChem BioAssay
# The source made the active and inactive calls.
# Tests used:
# [1] = test system: Plasmodium falciparum Sir2 (PF13_0152, Sir2A); experiment: pfSir2 binders on small-molecule microarrays, primary screen, biochemical, small-molecule microarray, 635 nm fluorescence (AID 1098); conditions: small-molecule microarray binding, fluorescence 635 nm; higher = more signal;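 note: score merges spot fluorescence intensity with its signal-to-noise ratio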
# [2] = small-molecule microarray binders of probe aDKK1, primary screen, biochemical, biotinylated probe, 635/667 nm fluorescence (AID 1099); conditions: higher = more signal;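 note: score merges 667nm spot fluorescence with signal to noise across triplicate slides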
# [3] = small-molecule microarray binders of probe aCHRDL2, primary screen, biochemical, biotinylated probe, 635/667 nm fluorescence (AID 1100); conditions: higher = more signal
# [4] = splicing luciferase reporter signal modulators, primary screen, spliceosome inhibition project, cell-based, HEK293, splice +/- reporter (AID 1101); conditions: luminescence, 24 h, higher = more signal, called active from +8 up or from −8 down;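 note: HEK293 cells carrying a splicing-competent luciferase reporter gene; test concentration not given here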
# [5] = target: Fibroblast growth factor 10 (Homo sapiens) (UniProt O15520); experiment: FGF10 binders on small-molecule microarrays, primary screen, biochemical, small-molecule microarray, 635 nm fluorescence (AID 1102); conditions: FGF10 binding, fluorescence 635 nm, higher = more signal
# Sequence of Fibroblast growth factor 10 (Homo sapiens) (O15520 whole entry, looked up): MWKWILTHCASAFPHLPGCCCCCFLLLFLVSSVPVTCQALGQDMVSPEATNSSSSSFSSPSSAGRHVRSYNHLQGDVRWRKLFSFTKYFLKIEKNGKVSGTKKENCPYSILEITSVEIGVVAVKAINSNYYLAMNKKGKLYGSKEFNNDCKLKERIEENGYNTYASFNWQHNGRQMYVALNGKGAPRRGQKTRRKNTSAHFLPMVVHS
# [6] = test system: glycogen synthase kinase-3 (GSK3A per assay name; protocol says GSK3B); experiment: GSK3 binders on small-molecule microarrays, primary screen, biochemical, small-molecule microarray, 635 nm fluorescence, GSK3A (AID 1103); conditions: small-molecule microarray binding, fluorescence 635 nm; higher = more signal; note: the record names both GSK3A and GSK3B
# [7] = target: Epidermal growth factor receptor (Homo sapiens) (UniProt P00533); experiment: EGFR binders on small-molecule microarrays, primary screen, biochemical, small-molecule microarray, 635 nm fluorescence (AID 1104); conditions: EGFR binding, higher = more signal;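 note: score merges 667 nm emission intensity with spot signal to noise over triplicate slides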
# Sequence of Epidermal growth factor receptor (Homo sapiens) (P00533 whole entry, looked up): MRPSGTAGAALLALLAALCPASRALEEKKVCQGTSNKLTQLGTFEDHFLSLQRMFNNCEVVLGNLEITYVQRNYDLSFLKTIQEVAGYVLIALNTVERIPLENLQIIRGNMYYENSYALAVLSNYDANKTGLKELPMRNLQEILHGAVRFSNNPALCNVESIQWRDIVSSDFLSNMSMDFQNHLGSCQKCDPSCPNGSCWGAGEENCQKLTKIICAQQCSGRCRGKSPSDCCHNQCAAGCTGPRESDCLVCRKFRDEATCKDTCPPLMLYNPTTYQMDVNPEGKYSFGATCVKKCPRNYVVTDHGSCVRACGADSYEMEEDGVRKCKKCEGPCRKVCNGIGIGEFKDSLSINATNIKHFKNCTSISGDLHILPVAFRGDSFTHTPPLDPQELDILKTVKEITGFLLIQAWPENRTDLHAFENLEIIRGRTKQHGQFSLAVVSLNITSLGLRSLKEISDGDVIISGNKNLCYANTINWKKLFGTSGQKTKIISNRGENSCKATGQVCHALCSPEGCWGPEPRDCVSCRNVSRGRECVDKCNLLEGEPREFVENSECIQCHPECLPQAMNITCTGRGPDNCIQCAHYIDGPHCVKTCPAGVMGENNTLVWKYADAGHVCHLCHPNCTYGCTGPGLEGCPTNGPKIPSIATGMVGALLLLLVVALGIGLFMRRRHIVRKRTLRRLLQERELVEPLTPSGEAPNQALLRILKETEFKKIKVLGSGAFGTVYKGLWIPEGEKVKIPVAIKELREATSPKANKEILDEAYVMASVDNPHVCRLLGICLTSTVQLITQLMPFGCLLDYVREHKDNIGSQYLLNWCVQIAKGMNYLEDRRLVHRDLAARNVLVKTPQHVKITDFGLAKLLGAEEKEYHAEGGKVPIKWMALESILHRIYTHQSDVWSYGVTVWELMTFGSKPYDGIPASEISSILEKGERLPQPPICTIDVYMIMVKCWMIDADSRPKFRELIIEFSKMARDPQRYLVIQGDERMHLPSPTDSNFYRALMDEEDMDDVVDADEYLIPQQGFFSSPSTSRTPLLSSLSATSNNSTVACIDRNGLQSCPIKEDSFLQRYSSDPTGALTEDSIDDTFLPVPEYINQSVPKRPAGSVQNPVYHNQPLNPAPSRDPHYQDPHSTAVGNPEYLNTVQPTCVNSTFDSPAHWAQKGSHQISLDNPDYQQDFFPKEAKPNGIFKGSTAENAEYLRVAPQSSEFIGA
# [8] = target: Follistatin-related protein 3 (Homo sapiens) (UniProt O95633); experiment: FSTL3 binders on small-molecule microarrays, primary screen, biochemical, small-molecule microarray, 635 nm fluorescence (AID 1105); conditions: FSTL3 binding, higher = more signal;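 note: score merges emission near 667 nm and signal to noise per printed spot across three slides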
# Sequence of Follistatin-related protein 3 (Homo sapiens) (O95633 whole entry, looked up): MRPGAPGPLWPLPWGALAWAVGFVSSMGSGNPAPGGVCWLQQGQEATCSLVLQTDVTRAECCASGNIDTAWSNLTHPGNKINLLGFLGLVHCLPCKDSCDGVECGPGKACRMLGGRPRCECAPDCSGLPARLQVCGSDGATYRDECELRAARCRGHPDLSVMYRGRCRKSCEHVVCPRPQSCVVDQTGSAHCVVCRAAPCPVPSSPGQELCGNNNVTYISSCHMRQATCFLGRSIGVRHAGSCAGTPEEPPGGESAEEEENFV
# [9] = target: Dickkopf-related protein 1 (Homo sapiens) (UniProt O94907); experiment: DKK1 binders on small-molecule microarrays, primary screen, biochemical, small-molecule microarray, 635 nm fluorescence scan (AID 1106); conditions: DKK1 binding, higher = more signal;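 note: score merges emission near 667 nm with signal to noise over three replicate slides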
# Sequence of Dickkopf-related protein 1 (Homo sapiens) (O94907 whole entry, looked up): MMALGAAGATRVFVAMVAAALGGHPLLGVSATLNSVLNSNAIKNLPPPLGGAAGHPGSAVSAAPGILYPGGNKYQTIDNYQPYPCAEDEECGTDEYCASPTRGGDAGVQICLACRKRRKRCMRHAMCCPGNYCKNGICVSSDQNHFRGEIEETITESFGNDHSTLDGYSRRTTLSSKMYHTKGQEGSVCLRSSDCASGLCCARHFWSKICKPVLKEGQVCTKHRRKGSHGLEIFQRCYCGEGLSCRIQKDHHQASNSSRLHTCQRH
# [10] = test system: Inhibin beta A chain (activin A); experiment: INHBA (activin A) binders on microarrays, primary screen, biochemical, small-molecule microarray, 635 nm fluorescence scan (AID 1107); conditions: small-molecule microarray binding, higher = more signal;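 note: mouse activin A protein probed at 4.33 µg/mL on printed slides; score merges bound-protein fluorescence near 667 nm with spot signal-to-noise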
# [11] = test system: Human papillomavirus type 1a protein E7 (residues 44-93); experiment: HPV1a E7 fragment binders on microarrays, primary screen, biochemical, small-molecule microarray, residues 44-93, 635 nm fluorescence (AID 1108); conditions: small-molecule microarray binding, fluorescence 635 nm; higher = more signal;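 note: E7 fragment applied at 1 µg/mL in TBST for 1 h at 4 C; score combines spot fluorescence with its signal to noise ratio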
# [12] = modulators of HCV replicon luciferase signal, primary screen, HCV replication inhibitor project, Huh7 cells, luciferase reporter (AID 1109); conditions: 48 h, higher = more signal;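 note: huh7 hepatoma cells harbouring a luciferase neomycin HCV replicon reporter; luciferase luminescence as measure of HCV replicon replication; test concentration not given here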
# [13] = target: Left-right determination factor 2 (Homo sapiens) (UniProt O00292); experiment: LEFTY2 binders on small-molecule microarrays, primary screen, biochemical, small-molecule microarray, 635 nm fluorescence scan (AID 1110); conditions: LEFTY2 binding, higher = more signal
# Sequence of Left-right determination factor 2 (Homo sapiens) (O00292 whole entry, looked up): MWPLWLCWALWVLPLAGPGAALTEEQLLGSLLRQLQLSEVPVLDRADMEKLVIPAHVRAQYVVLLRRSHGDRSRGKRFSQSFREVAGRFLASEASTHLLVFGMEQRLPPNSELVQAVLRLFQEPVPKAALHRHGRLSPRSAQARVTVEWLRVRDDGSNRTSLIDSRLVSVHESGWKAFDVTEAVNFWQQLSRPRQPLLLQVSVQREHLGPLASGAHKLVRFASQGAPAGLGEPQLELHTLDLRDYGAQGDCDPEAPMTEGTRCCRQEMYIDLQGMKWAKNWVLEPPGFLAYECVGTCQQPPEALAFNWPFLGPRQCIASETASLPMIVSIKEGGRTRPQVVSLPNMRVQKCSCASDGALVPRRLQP
# [14] = target: Calmodulin-1 (Homo sapiens) (UniProt P0DP23); experiment: CALM1 binders on microarrays, EGTA buffer, profiling panel, biochemical, small-molecule microarray, Cy5-labelled CALM1 (AID 1111); conditions: Cy5-CALM1 binding fluorescence, higher = more signal;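 note: labelled calmodulin applied in Tris saline Tween buffer holding calcium plus EGTA and DTT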
# [15] = target: Calmodulin-1 (Homo sapiens) (UniProt P0DP23); experiment: calcium-bound CALM1 binders on microarrays, profiling panel, artefact control for SMM control-protein annotation, biochemical, small-molecule microarray, Cy5-labelled CALM1, plus calcium (AID 1112); conditions: Cy5-CALM1 binding fluorescence, higher = more signal;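 note: score merges spot fluorescence with signal to noise from triplicate slides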
# [16] = small-molecule microarray binders of probe aWnt5a, primary screen, biochemical, biotinylated probe, 635/667 nm fluorescence (AID 1113); conditions: higher = more signal;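 note: score merges 667 nm fluorescence intensity with signal-to-noise per printed feature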
# [17] = small-molecule microarray binders of probe aShh, primary screen, biochemical, biotinylated probe, 635/667 nm fluorescence (AID 1114); conditions: higher = more signal;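 note: probe is biotin-labelled aShh protein from a stem cell growth factor screen; measures binding of labelled protein to compounds printed on the slide; score merges feature fluorescence at 667 nm with signal-to-noise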
# [18] = small-molecule microarray binders of probe aNog, primary screen, biochemical, biotinylated probe, 635/667 nm fluorescence (AID 1115); conditions: higher = more signal;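 note: probe is biotinylated aNog protein used at 0.15 µg/mL for 1 h at 4 C; z-score combines 667 nm fluorescence of each spot with its signal to noise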
# [19] = target: Torsin-1A-interacting protein 1 (Homo sapiens) (UniProt Q5JTV8); experiment: LAP1 binders from COS7 cell lysate, primary screen, small-molecule microarray, 635/667 nm fluorescence (AID 1116); conditions: COS7-hLAP1 lysate binding, 635 nm fluorescence, higher = more signal
# Sequence of Torsin-1A-interacting protein 1 (Homo sapiens) (Q5JTV8 whole entry, looked up): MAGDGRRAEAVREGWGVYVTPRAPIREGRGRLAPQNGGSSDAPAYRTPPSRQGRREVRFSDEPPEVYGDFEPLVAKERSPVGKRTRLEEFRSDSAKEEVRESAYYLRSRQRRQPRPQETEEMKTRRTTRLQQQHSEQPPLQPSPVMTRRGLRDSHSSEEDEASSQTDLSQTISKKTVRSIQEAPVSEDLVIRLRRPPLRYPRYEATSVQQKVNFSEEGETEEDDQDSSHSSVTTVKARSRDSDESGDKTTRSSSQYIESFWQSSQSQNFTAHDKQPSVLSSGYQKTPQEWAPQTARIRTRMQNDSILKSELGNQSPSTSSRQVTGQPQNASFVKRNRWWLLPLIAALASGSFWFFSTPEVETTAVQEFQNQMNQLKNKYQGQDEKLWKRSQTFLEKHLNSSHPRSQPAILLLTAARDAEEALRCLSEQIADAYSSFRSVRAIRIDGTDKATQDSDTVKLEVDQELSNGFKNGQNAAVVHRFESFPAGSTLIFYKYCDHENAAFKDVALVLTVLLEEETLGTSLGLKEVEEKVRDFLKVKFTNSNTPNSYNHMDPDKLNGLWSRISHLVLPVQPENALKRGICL
# [20] = target: Alpha-bungarotoxin (Bungarus multicinctus) (UniProt P60615); experiment: alpha-bungarotoxin binders on microarray, profiling panel, artefact control for SMM control protein annotation, biochemical, small-molecule microarray, Alexa647 label, 635/667 nm fluorescence (AID 1117); conditions: alpha-BTX-A647 binding fluorescence, higher = more signal
# Sequence of Alpha-bungarotoxin (Bungarus multicinctus) (P60615 whole entry, looked up): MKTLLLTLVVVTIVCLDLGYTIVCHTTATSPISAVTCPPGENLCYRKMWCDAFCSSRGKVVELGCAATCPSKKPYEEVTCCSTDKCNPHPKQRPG
SMILES,composite z-score [1],composite z-score [2],composite z-score [3],z-score [4],composite z-score [5],composite z-score [6],composite z-score [7],composite z-score [8],composite z-score [9],composite z-score [10],composite z-score [11],z-score [12],composite z-score [13],composite z-score [14],composite z-score [15],composite z-score [16],composite z-score [17],composite z-score [18],composite z-score [19],composite z-score [20]
COCCOC(=O)N1C(=O)[C@@]2(c3ccccc31)[C@H](C(=O)N1CCN(c3ncccn3)CC1)[C@H]1C(=O)O[C@H](c3ccccc3)[C@H](c3ccccc3)N1[C@@H]2c1ccccc1OCCO,1.33,-0.0994,-0.41,-1.05 (inactive),1.17,1.31,0.575,1.15,0.778,0.888,1.35,-1.79,0.687,0.902,0.369,-0.0462,0.704,0.26,0.405,0.749
C=CC1c2cc(O)c(OC)cc2CCN1C (stereo not given),0.21,0.416,0.759,0.978 (inactive),-0.169,-1.24,-0.534,-0.332,-0.26,0.725,-0.728,-1.02,-0.94,0.504,1.04,-0.112,-0.243,-0.348,0.381,-0.383
CC(=O)c1ccc(C(O)C2C=CC3C(=O)N(c4ccccc4)C(=O)C3N2Nc2ccc(C(C)C)cc2)cc1 (stereo not given),0.696,1.46,0.865,-0.385 (inactive),1.01,0.806,0.314,1.25,-0.0216,1.05,0.637,-0.674,0.438,0.889,0.0603,-0.0519,0.0278,1.7,0.415,0.859
CN(C)C(=O)[C@]1(Cc2ccccc2)N=C(c2ccc(OCCCO)cc2)O[C@@H]1c1ccccc1CN=[N+]=[N-],0.978,0.143,0.591,-0.741 (inactive),1.23,1.33,0.0699,0.741,-0.124,0.406,1.41,-2.79,-0.273,1.09,0.781,0.027,0.116,-0.294,1.62,1.15
CC1CC/C=C\[C@H]2OC34C=CCN(CCN5CCOCC5)C(=O)[C@H]3N(CCCO)C(=O)[C@@H]4C2C(=O)O1 (stereo not given in full),0.367,-0.399,-0.141,0.316 (inactive),-0.188,-0.0682,-0.555,-0.59,-0.235,1.39,-0.591,-0.945,-0.573,-0.589,-0.565,-0.192,-0.214,0.144,-0.181,-1.02
COC(=O)[C@@]1(Cc2ccc(OC)cc2)[C@H]2c3cc(C(=O)N4CCCC4)n(Cc4ccc(C(F)(F)F)nc4)c3C[C@H]2CN1C(=O)c1ccccc1,1.27,0.0202,0.872,-4.53 (inactive),0.69,-0.478,0.282,0.11,-0.301,0.918,0.381,-2.25,-0.412,0.0624,-0.954,0.037,-0.153,0.374,0.476,-0.075
C=CCNC(=O)[C@@H]1[C@H]2C(=O)O[C@H](c3ccccc3)[C@H](c3ccccc3)N2[C@H](c2ccc(OCCO)cc2)[C@@]12C(=O)Nc1ccc(C#CC3(O)CCCCCC3)cc12,1.42,0.535,0.65,-1.43 (inactive),0.986,1.22,0.378,0.826,0.371,-0.0995,1.12,-2.43,0.367,0.92,0.0835,-0.0203,-0.278,0.822,0.699,1.35
Cc1ccc(S[C@]2(C(=O)NC(C)C)CC(=O)N(C3CCCCC3)[C@@H]2c2ccc(CO)cc2I)cc1,1.16,0.763,0.547,-0.504 (inactive),0.612,0.621,-0.242,1.19,0.205,0.0441,1.44,-2.93,-0.0068,0.679,-0.558,-0.0721,-0.0035,0.313,0.208,1.52
CC1CC/C=C\[C@H]2OC34C=CCN(c5ccc(Cl)cc5)C(=O)[C@H]3N(CCCCCCO)C(=O)[C@]4(C)C2C(=O)O1 (stereo not given in full),0.597,-0.13,0.747,0.104 (inactive),-0.533,-0.594,-0.726,-0.931,-1.43,0.0845,0.0258,-0.0973,-1.56,-0.249,0.864,-0.262,-0.138,0.0112,-0.377,-0.856
CCOC(=O)C1=CC[C@@H](c2ccc(OC)cc2)N(S(=O)(=O)c2ccc(C)cc2)[C@H]1CC,0.469,0.607,0.88,-1.27 (inactive),0.996,0.811,0.233,1.1,0.106,0.372,1.18,-2.44,0.349,1.84,0.436,0.0438,-0.221,1.48,0.482,1
CCCCCCc1nc(Cc2cc(OC)c(OC)c(OC)c2)cc2c1[Si](C(C)C)(C(C)C)O[C@H]2c1ccccc1,0.268,-0.333,-0.511,-0.189 (inactive),0.351,0.124,0.569,0.594,0.548,0.882,0.192,-2.41,0.851,-0.0875,-0.593,-0.124,0.235,0.0646,-0.142,0.889
